Each structure is given as a SMILES string. Screen size: about 52,000 compounds; about 4,300 (8.3%) were called active. Rule as the data show it: active = survival mostly below about 52% (no sharp cut-off); inactive = mostly above about 56%. The list comes from a sample in which actives are over-represented; it also holds similar structures and randomly drawn compounds.

The assay deals with DeltatarO mutant. The assay can be described thus: growth inhibition of S. aureus wild type versus tarO mutant, primary screen, teichoic acid synthesis inhibitors, RN4220, OD600 (AID 463173). Particulars: OD600, 18 h, active compounds read low, screened at 18.75 µg/mL (by protocol).
As to `CCC1CN(C(=O)N2CCC(C(=O)NCCc3ccc(OC)c(OC)c3)CC2)c2ccccc2O1` (stereo not drawn), the survival is 74% (inactive).
Next, `O=C(CSc1nccn1C1CCCC1)Nc1ccc(C(F)(F)F)cc1`: 101% (inactive).
Next, `CCc1ccc(NC(=O)Cn2nnc(C(=O)Nc3ccc(F)cc3)c2N)cc1`: 99% (inactive); `COc1ccc(-c2cc(C(=O)NCCc3ccccc3)c3c(-c4ccccc4)[nH]nc3n2)cc1`: 87% (inactive); `CCOc1ccc(-n2c(SCC(=O)c3ccccc3)nc3c([nH]c4ccccc43)c2=O)cc1`: 131% (inactive).
`Cc1cc(N2CCCCC2)nc2ccc(NC(=O)c3ccc(F)cc3)cc12`: the survival is 51% (inactive).
Take `COc1ccc(-c2cc(-c3ccccc3)nc(SCC(=O)CC(=O)OC(C)C)c2C#N)cc1`: the survival is 55% (inactive).
With `COc1ccc(C)cc1S(=O)(=O)Nc1cccc(-c2ccc(N3CCC(C)CC3)nn2)c1` the figure was -2% (active); with `Cc1ccc(-c2n[nH]c3c2C(c2cccs2)N(c2ccc(Cl)cc2)C3=O)cc1` (stereo not drawn), 62% (inactive); with `Cc1cc(C)c(C(=O)Nc2ccccc2)c(SCC(=O)Nc2ccc(Br)cc2C)n1`, 38% (active).
In the case of `O=C(Nc1ccc(F)cc1)c1oc2ccccc2c1NC(=O)C1CCCCC1`, the survival was 11% (active).
With `COc1ccccc1-c1noc(-c2ccc(NCc3ccccc3)c([N+](=O)[O-])c2)n1` the figure was 35% (active); with `CCc1ccc(NC(=O)c2ccc3oc(=O)n(Cc4ccccc4)c3c2)cc1`, 6% (active).
With `Cc1ccc(NC(=O)CSc2nc(=O)cc(N)n2-c2ccccc2)cc1` the figure was 87% (inactive); with `O=C(CSc1nc2c([nH]c3ccccc32)c(=O)n1-c1ccc(F)cc1)Nc1ccc2c(c1)OCO2`, 58% (inactive); with `Cc1nc2nc(SCC(=O)NCc3ccccc3Cl)nn2c(C)c1Cc1ccccc1`, 64% (inactive).
Next, `CC(=O)c1ccc(NS(=O)(=O)c2ccc3[nH]c4c(c3c2)CCCC4)cc1`: 83% (inactive); `O=C1COc2ccc(-c3cc(-c4ccc(F)cc4)c4c(n3)-c3cc(Cl)ccc3OC4)cc2N1`: 88% (inactive).
For the compound `CC(=O)c1ccc(NC(=O)Nc2ccc3snnc3c2)cc1`, the survival was 50% (inactive).
Next, `COc1ccc(CCNC(=O)c2ccc3c(c2)nc2n3CCCCC2)cc1OC`: 75% (inactive); `COc1ccc(CC(=O)Nc2ccc3nc(N4CCCCC4)cc(C)c3c2)cc1`: 51% (active); `Cc1ccc2oc(-c3ccc(Cl)cc3)c(O)c(=O)c2c1`: 72% (inactive).
`COc1ccc(Cl)cc1NC(=O)N1CCC(CN2CCc3ccccc3C2)CC1`: the survival is 109% (inactive).
With `CCCOc1ccc(-c2nc3ccc(Br)cc3c(=O)o2)cc1` the figure was 81% (inactive); with `COc1ccc(Nc2oc(-c3ccc(COc4ccccc4)o3)nc2C#N)cc1`, 100% (inactive); with `CCC1CCCCN1CCCNC(=O)CN1C(=O)c2cccnc2Oc2ccc(C)cc21` (stereo not drawn), 78% (inactive).
With `COc1ccc(OC)c(NC(=O)N2c3ccccc3Sc3ccccc32)c1` the figure was 5% (active); with `COc1nnc(-c2ccc(N3CCCCC3)c(NC(=O)c3ccccc3Cl)c2)c2ccccc12`, -1% (active).
For the compound `O=C(NC12CCC(O)C(SC1)/C2=N/O)c1ccccc1` (stereo not drawn), the survival is 98% (inactive).
Next, `COc1ccc(CN2CCN(S(=O)(=O)c3ccc(NC(C)=O)cc3)CC2)c(OC)c1OC`: 61% (inactive); `CCCCc1ccc(Nc2ncnc3c2cnn3-c2ccc(C)cc2)cc1`: 17% (active).
With `CCOC(=O)c1ccc(-n2c(CCC(=O)O)ccc2-c2ccccc2)cc1O` the figure was 43% (active); with `O=C(c1ccc(Cl)cc1)n1nc(-c2cccnc2)nc1NCc1ccc(F)cc1`, 43% (active); with `COc1ccc(N2CCN(C(=O)COCc3cc(-c4ccc5c(c4)OCO5)on3)CC2)cc1`, 92% (inactive).
Next, `CCCOc1ccc(C(=O)N(Cc2cccs2)c2ccc(C)cc2)cc1`: 70% (inactive).
Take `O=C(c1ccc2c(c1)N(Cc1ccccc1F)C(=O)c1ccccc1S2=O)N1CCC(Cc2ccccc2)CC1` (stereo not drawn): the survival was 77% (inactive).
As for `COc1ccccc1NC(=O)c1cc2c(n(-c3ccc(C)cc3)c1=O)CC(C)(C)CC2=O`, the survival was 45% (active).
With `Cc1nn2c(=O)cc(COC(=O)c3ccc(NC(=O)COc4ccc(C)c(C)c4)cc3)nc2s1` the figure was 116% (inactive).
Next, `CCc1ccc(CNC(=O)c2cnc3sc(N4CCCCC4)nn3c2=O)cc1`: 99% (inactive).
Next, `C/C(=N\NC(=O)c1ccco1)c1ccc(C)o1`: 80% (inactive); `O=C(c1cccs1)c1cn(CCOc2ccccc2F)c2ccccc12`: 104% (inactive).
As to `O=C(CN1C(=O)CC(c2ccco2)Sc2ccccc21)Nc1ccc(Br)cc1` (stereo not drawn), the survival is 75% (inactive).
With `Cc1c(C(=O)Nc2ccc(F)c(C(F)(F)F)c2)sc2nc(-c3ccccc3)cn12` the figure was 105% (inactive); with `Cc1nn(S(=O)(=O)c2ccc(F)cc2)c(C)c1S(=O)(=O)N1CCC(C)CC1`, -1% (active).
As to `COc1cccc(-c2cc(C(=O)Nc3ccc(OC)cc3OC)no2)c1`, the survival is 56% (inactive).
Next, `Cc1ccc(-c2cc(C(=O)Oc3ccc(C#N)cc3)no2)cc1C`: 50% (inactive); `O=C(NCCc1ccccc1)c1ccc(Cn2c(SCc3ccc(F)cc3)nc3cccnc32)cc1`: 95% (inactive).
With `COc1ccc(OC)c(NC(=O)C2CCN(S(=O)(=O)c3ccc4c(c3)CCCC(=O)N4)CC2)c1`, the survival is 88% (inactive).
Next, `Cc1ccc(N(Cc2cccs2)C(=O)C(C)Oc2ccc(Cl)c(C)c2)cc1` (stereo not drawn): 58% (inactive).
With `N#Cc1ccccc1NC(=O)CNCC1CCCO1` (stereo not drawn) the figure was 76% (inactive).
Next, `Cc1ccsc1CN(C(=O)COc1cccc(C)c1C)C1CCS(=O)(=O)C1` (stereo not drawn): 82% (inactive); `CCCCn1c(SCC(=O)Nc2cccc(OC)c2)nc2c(sc3ccccc32)c1=O`: 88% (inactive); `COC(=O)C(C)Sc1nc2c([nH]c3ccccc32)c(=O)n1-c1ccc(OC)cc1` (stereo not drawn): 64% (inactive).
As for `CCN1CCN(C(C)C(=O)NCc2ccc(OC)cc2)CC1` (stereo not drawn), the survival was 85% (inactive).
With `O=C(NCc1ccco1)c1ccc2c(c1)N(Cc1cccc(Cl)c1)C(=O)c1ccccc1S2(=O)=O` the figure was 46% (active); with `CC(=O)Nc1ccc(S(=O)(=O)NC2(C(F)(F)F)C(=O)Nc3c2c(=O)[nH]c(=O)n3-c2ccc(C)c(C)c2)cc1` (stereo not drawn), 81% (inactive); with `COc1cccc(NC(=O)c2cc(CN3CCOCC3)on2)c1`, 88% (inactive).
Next, `Cc1nnc(NC(=O)CSc2nccn2-c2ccc(Cl)cc2)s1`: 104% (inactive).
On to `Cc1ccc(-c2nc3c(c(SCC(=O)Nc4ccccc4Cl)n2)Cc2c(CO)cnc(C)c2O3)cc1`, for which the survival is 46% (active).
In the case of `Cc1ccc(CN(C(=O)COc2ccc(Br)cc2)c2ccccn2)o1`, the survival is 62% (inactive).
Next, `COc1ccc(-c2nc3ccccc3o2)cc1NC(=O)c1ccc(N2CCC(C)CC2)c([N+](=O)[O-])c1`: 66% (inactive); `COc1cccc(N2CC(NC(=O)C3CCCCC3)CC2=O)c1` (stereo not drawn): 144% (inactive).
With `CCn1c(=O)c2sccc2n2c(CCC(=O)N3CCN(c4ccc(C(C)=O)cc4)CC3)nnc12` the figure was 65% (inactive).
On to `Cn1c(=O)c2sccc2n2c(CCCC(=O)Nc3ccc(Oc4ccc(Cl)cc4)cc3)nnc12`, for which the survival was 24% (active).
On to `CCCOc1ccc(C(=O)Nc2cc(-c3nc4cc(C)cc(C)c4o3)ccc2C)cc1`, for which the survival was 85% (inactive).
With `O=C(CN1c2ccc(Br)cc2-c2ccccc2S1(=O)=O)N1CCCCC1` the figure was 91% (inactive); with `Cc1cccc(NC(=O)c2oc3ccccc3c2NC(=O)Cc2coc3ccc(C(C)C)cc23)c1`, 67% (inactive).
Next, `CCOC(=O)c1c(NC(C)=O)c2c3c(sc2n1Cc1cc(C)ccc1C)CCCC3`: 98% (inactive); `CCn1c(C(=O)NCCc2ccc(OC)c(OC)c2)cc2sc(Cl)cc21`: 32% (active); `CCCCCOc1ccc(NC(=O)Cn2c(-c3cncs3)nc3ccccc32)cc1`: 86% (inactive).
Next, `CCCCNC(=O)CC1N=C2c3ccccc3N=C(SCC(=O)NCc3ccccc3Cl)N2C1=O` (stereo not drawn): 72% (inactive); `Cc1ccccc1NC(=O)CCNC(=O)Cn1ccc2ccccc2c1=O`: 70% (inactive).
In the case of `COc1ccccc1CNC(=O)C1CCN(S(=O)(=O)c2c(C)noc2/C=C/c2c(C)cc(C)cc2C)CC1`, the survival was 79% (inactive).
With `COc1ccccc1CNS(=O)(=O)c1cnc(N)nc1` the figure was 89% (inactive); with `COc1ccccc1NC(=O)c1sc2nc3c(cc2c1N)CN(Cc1ccccc1)CC3`, 101% (inactive); with `c1ccc2c(NC3CCCC3)nc(N3CCNCC3)nc2c1`, 26% (inactive).
With `Cc1cccc(-c2nnc(N(C(=O)C3CCC3)C(C)C)s2)c1` the figure was 113% (inactive); with `CC1CCCN(CCCNC(=O)c2ccc3c(c2)N(Cc2ccc(Cl)cc2)C(=O)c2ccccc2S3(=O)=O)C1` (stereo not drawn), 145% (inactive).
`Cc1cccc(N2CCN(C(=O)Nc3cn(CC(C)C)c(=O)c4ccccc34)CC2)c1C`: the survival was 69% (inactive).
Next, `O=S(=O)(c1ccc(-c2csc(=Nc3ccc(OC(F)(F)Cl)cc3)n2CCCO)cc1)N1CCCC1`: 159% (inactive); `CC1=C(C)CC(C(=O)Nc2ccc(NC(=O)NC3CCCCC3)cc2)C(C(=O)O)C1` (stereo not drawn): 81% (inactive); `Cc1c(Cl)cccc1-n1ncc(C(=O)N2CCN(c3ncccn3)CC2)c1C1CCN(C(=O)OC(C)(C)C)CC1`: 102% (inactive).
With `Cc1ccc(-c2nc3ccccn3c2Nc2ccc3c(c2)OCCO3)o1` the figure was 45% (inactive); with `CCOC(=O)Cn1c(-c2cccs2)cc2cc(Cl)ccc21`, 59% (inactive); with `O=C(CN1C(=O)COc2ccc(S(=O)(=O)N3CCCCCC3)cc21)N1CCN(c2cccc(C(F)(F)F)c2)CC1`, 61% (active).
With `COc1ccccc1CNC(=O)CSc1ncc2c(n1)-c1ccc(Cl)cc1N(Cc1ccccc1)S2(=O)=O` the figure was 32% (active).
For `Cc1ccc(C)c(CN2C(=O)c3ccccc3Sc3ccc(C(=O)NCCCOC(C)C)cc32)c1`, the survival was 89% (inactive).
Next, `COc1ccc(-c2nnc(SCCOc3ccccc3C)o2)cc1OC`: 64% (inactive); `CCOC(=O)C1(C)C=C(Nc2cccc(C(=O)O)c2)C(=O)N1c1ccccc1` (stereo not drawn): 73% (inactive).
Next, `CCc1ccc(NC(=O)CSc2cn(CC(=O)N3CCOCC3)c3ccccc23)cc1`: 86% (inactive); `O=C(NC1CC(=O)N(c2ccccc2)C1)c1cc2ccccc2o1` (stereo not drawn): 89% (inactive); `O=C(CSc1nnc(-c2cccc(F)c2)o1)N1c2ccccc2Sc2ccccc21`: 114% (inactive).
With `CCc1nn(CCCC(=O)N2CCN(c3ccc(OC)cc3)CC2)c(=O)c2cc3occc3n12` the figure was 87% (inactive); with `O=C(c1ccc2c(=O)n(CCc3ccccc3)c(=O)[nH]c2c1)N1CCN(c2ccc(F)cc2)CC1`, 111% (inactive).
`CCOC(=O)c1ccc(NC(=O)c2cccc3c(=O)c4c([nH]c23)CCCC4)cc1`: the survival was 60% (inactive).
With `COc1ccc(NC(=O)c2ccc3c(c2)sc2nc(-c4ccc(OC)cc4)cn23)cc1` the figure was 61% (inactive).
Next, `O=S(=O)(c1ccccc1)c1nc(-c2ccc(Cl)cc2Cl)oc1N1CCCCCC1`: 49% (inactive); `CCC(C(=O)NC1CCCCC1)n1c(SCc2ccc(F)cc2)nc2ccncc21` (stereo not drawn): 73% (inactive); `Cc1ccc(Cl)cc1NC(=O)C1CCN(C(=O)c2cnn(-c3ccccc3)c2-n2cccc2)CC1`: 71% (inactive).
For the compound `Cc1ccc(Cl)cc1-n1ncc2c(Nc3ccc4c(c3)OCCO4)ncnc21`, the survival was 82% (inactive).
On to `Cc1ccc(-n2c(=O)c3c(c4cc(C)ccc4n3C)n(CC(=O)NCc3ccccc3Cl)c2=O)cc1`, for which the survival is 74% (inactive).
For the compound `CCOc1ccc(NC(=O)c2cc3c(n(-c4ccc(OC)cc4)c2=O)CC(C)(C)CC3=O)cc1`, the survival is 60% (inactive).
Next, `COc1ccccc1-c1cc(C(F)(F)F)nc(S(=O)(=O)CCCC(=O)Nc2cc(C)ccc2O)n1`: 47% (active).
